Results published in PubChem BioAssay AID624330 (Southern Research Specialized Biocontainment Screening …, 2012).
About 2,100 (0.62%) of roughly 340,000 compounds were called active.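 The calls were made as follows: active = first-screen hits whose inhibition reached a set limit at any dose in the follow-up dose series; inconclusive = inhibition above the set first-screen limit but never retested; inactive = the rest.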 These entries were drawn from the full list. Entries with a potency or affinity are not part of this list.

The compounds below were run against Rac GTPase-activating protein 1 (Homo sapiens) (UniProt Q9H0H5) (assay: blockers of MgcRacGAP-driven Rac1 GTP hydrolysis – biochemical, ADP Hunter fluorescence, primary and confirmatory, confirmation (AID 624330;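 also: fluorescence reports GDP produced by GAP-driven GTP hydrolysis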)). Details: MgcRacGAP-stimulated Rac1 GTP hydrolysis, at 30 µM, stronger effect = higher value, GST-tagged Rac1 F28L mutant substrate.
Sequence of Rac GTPase-activating protein 1 (Homo sapiens) (Q9H0H5 whole entry, looked up): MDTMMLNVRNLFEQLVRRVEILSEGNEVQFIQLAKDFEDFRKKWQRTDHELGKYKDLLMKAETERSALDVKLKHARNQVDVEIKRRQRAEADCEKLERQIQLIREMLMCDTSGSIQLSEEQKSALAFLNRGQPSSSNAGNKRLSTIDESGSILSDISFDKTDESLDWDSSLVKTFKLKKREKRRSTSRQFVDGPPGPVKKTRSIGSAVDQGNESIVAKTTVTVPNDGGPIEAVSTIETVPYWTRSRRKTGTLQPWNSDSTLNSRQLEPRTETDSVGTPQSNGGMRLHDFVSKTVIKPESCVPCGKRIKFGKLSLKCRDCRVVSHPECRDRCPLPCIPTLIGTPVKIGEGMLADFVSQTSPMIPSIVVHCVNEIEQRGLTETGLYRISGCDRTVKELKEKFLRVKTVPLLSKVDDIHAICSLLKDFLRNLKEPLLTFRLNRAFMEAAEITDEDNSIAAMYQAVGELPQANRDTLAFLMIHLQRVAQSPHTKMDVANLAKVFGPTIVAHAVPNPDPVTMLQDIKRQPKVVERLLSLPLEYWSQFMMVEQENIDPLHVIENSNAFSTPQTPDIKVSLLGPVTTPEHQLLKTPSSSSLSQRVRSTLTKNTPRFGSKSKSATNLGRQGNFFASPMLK

inhibition, inactive:
CCOCCCNC(=S)N1CCCN(c2nc3cc(C)ccc3cc2C#N)CC1 10.8%
O=C(N/N=C/c1ccc2c(c1)OCO2)/C(=C/c1ccc2c(c1)OCO2)NC(=O)c1ccccc1 -2.17%
COc1ccc(/C=N/NC(=O)CNC(=O)c2ccc3c(c2)OCCO3)cc1OC 12.1%
O=C(CNC(=O)c1ccc2c(c1)OCCO2)N/N=C/c1ccc(Cl)cc1 13.2%
COc1cccc(/C=N/NC(=O)CNC(=O)c2ccc3c(c2)OCCO3)c1O 8.24%
O=C(N/N=C/c1ccc2c(c1)OCO2)c1ccc2c(c1)OCO2 9.83%
CN(C)c1ccc(/C=N/NC(=O)CNC(=O)c2ccc3c(c2)OCCO3)cc1 14.6%
COc1ccc(/C=C(/NC(=O)c2ccccc2)C(=O)N/N=C/c2ccc3c(c2)OCO3)cc1OC 4.26%
COc1ccc(/C=N/NC(=O)c2ccc3c(c2)OCO3)cc1 7.95%
CCOC(=O)C(NC(=O)c1ccc(OC)cc1)(Nc1cc(C)on1)C(F)(F)F (centres undefined) 9.87%
Cc1ccccc1NC(=O)OCc1cccnc1Oc1ccc(Cl)cc1 10.3%
C/C(=N\NC(=O)c1cc(C)oc1C)c1ccc2c(c1)OCO2 6.44%
CN(C)CCCN(Cc1ccccc1)C(=S)Nc1cccc(C(F)(F)F)c1 3.49%
Cc1ccc2c(c1)NC(=O)C(CC(=O)Nc1ccc(CN3CCC(C)CC3)cc1)O2 (centres undefined) 4.76%
Cc1[nH]c(N=Nc2ccccc2)nc1N=Nc1ccccc1 8.63%
Cc1ccccc1OCC(=O)Nc1ccccc1N1CCC(C)CC1 4.53%
O=C(C[n+]1ccc(-c2ccccc2)cc1)Nc1ccc([N+](=O)[O-])cc1 8.73%
COC(=O)C1=C(C)N(Cc2ccccc2)C(=NCCCCO)N[C@H]1c1cccc(C(F)(F)F)c1 10.7%
CC1(C)NS(=O)(=O)Oc2ccccc21 15.4%
O=C(NC1=NCCS1)C1CC(=O)N(c2ccc(F)cc2)C1 (centres undefined) 3.19%
Cc1nc2c(ncn2-c2ccccc2)c(=O)n1NC(=O)CN1CCOCC1 6.81%
COc1ccc(/C=C/C(=O)c2ccc3c(c2)OCO3)cc1OC 0.8%
COc1cc(/C=C/C(=O)c2ccc3c(c2)OCO3)cc(OC)c1OC 9.6%
COc1ccc(C(CC(=O)N2CCCCC2)c2c(OC)cc(OC)c3c(-c4ccccc4)cc(=O)oc23)cc1 (centres undefined) 5.73%
COc1ccccc1N1CCN(C2CCCN(Cc3ccc(Cl)cc3)C2)CC1 (centres undefined) -6.75%
Cc1ccc(C(C[N+](=O)[O-])c2c(N)n(C)c(=O)n(C)c2=O)cc1 (centres undefined) 5.58%
COc1ccc(Br)cc1C(C[N+](=O)[O-])c1c(N)n(C)c(=O)n(C)c1=O (centres undefined) 10.7%
COc1ccc(/C=C2\N=C3CCCCCN3C2=O)cc1OC -1.04%
O=C1/C(=C/c2ccncc2)N=C2CCCCCN12 3.48%
COc1ccc(/C=C2/N=C3CCCCCN3C2=O)cc1 4.99%
COc1ccc(/C=C2/N=C3CCCCCN3C2=O)cc1OC 3.87%
COCCn1c(SCC(=O)c2cccc(OC)c2)nnc1-c1ccco1 13.4%
CC(=O)Nc1ccc(NS(=O)(=O)c2c(Cl)cccc2Cl)cc1 5.14%
Cc1cc(C)n2c(SCC(=O)N(CC(C)C)c3c(N)n(CC(C)C)c(=O)[nH]c3=O)nnc2n1 5.05%
O=C(O)CCC(=O)Nc1cccc(C(=O)c2ccccc2)c1 8.75%
OCc1ccccc1OCCCN1CCC(Cc2ccccc2)CC1 22.1%
COc1cccc(OC)c1OCCCN1CCC(Cc2ccccc2)CC1 28%
N#CC1(NC(=O)CSc2nnc(Cc3ccccc3)o2)CCCCC1 -4.91%
CC1CC(C)CN(C(=O)c2ccc(CSc3nc4ccncc4[nH]3)cc2)C1 (centres undefined) 4.54%
COc1ccc(N2CCN(C(CNC(=O)C(C)C)c3ccc4c(c3)OCO4)CC2)cc1 (centres undefined) 26.1%
COc1ccc(C(CNC(=O)c2cc(F)c(F)c(F)c2F)N2CCOCC2)cc1 (centres undefined) 5.28%
COc1ccc(C(=O)NCC(c2ccc3c(c2)OCO3)N2CCN(c3ccc(OC)cc3)CC2)cc1 (centres undefined) 7.8%
COc1ccc(C(CNC(=O)c2cc(C)oc2C)N2CCOCC2)cc1 (centres undefined) -3.27%
COC(=O)NCC(c1ccc2c(c1)OCO2)N1CCN(c2ccccc2)CC1 (centres undefined) 6.79%
COc1ccc(N2CCN(C(CNC(C)=O)c3ccc4c(c3)OCO4)CC2)cc1 (centres undefined) 11.6%
COc1cccc(CC(=O)OCC(=O)NC2(C#N)CCCCC2)c1 6.74%
COc1ccc(N2CC(C(=O)OCC(=O)NCc3ccccc3)CC2=O)cc1 (centres undefined) -1.54%
C=CCn1c(SCC(=O)c2ccc(O)c(O)c2)nnc1-c1ccccc1OC 19.4%
C=CCn1c(SCC(=O)O)nnc1-c1cccc(Cl)c1 -7.04%
C=CCn1c(SCC(=O)c2ccc(O)c(O)c2)nnc1-c1ccc(OC)cc1 8.3%
C=CCn1c(SCC(=O)c2ccc(O)c(O)c2)nnc1-c1ccc(C)cc1 24.7%
O=C(COc1ccccc1F)NCc1nc2ccccc2[nH]1 10.2%
N#Cc1ccc(Cl)cc1NC(=O)COC(=O)[C@H](CCC(N)=O)NC(=O)c1ccc(F)cc1 -1.8%
C[C@H](O)CNC(=O)c1[nH]cnc1C(=O)Nc1ccc(CNC(=O)OC(C)(C)C)cc1 13.6%
COc1ccc(N2CCN(c3ccc(C(=O)O)cc3[N+](=O)[O-])CC2)cc1 25.5%
CC(=O)c1ccc(N2CCN(c3ccc(C(N)=O)cc3[N+](=O)[O-])CC2)cc1 6.37%
COC(C[C@@H]1O[C@@H]1C(=O)COCc1ccccc1)OC 2.07%
O=C(NCCCn1ccnc1)c1cccc(S(=O)(=O)Nc2ccc(Br)cc2)c1 -2.05%
Cn1c(=O)c2c(nc(Br)n2CCCc2ccccc2)n(C)c1=O 8.11%
CSc1nc2c(c(=O)[nH]c(=O)n2C)n1CCCc1ccccc1 5.17%
CSc1nc2c(c(=O)[nH]c(=O)n2C)n1Cc1ccccc1 2.19%
CNc1nc2c(c(=O)n(C)c(=O)n2C)n1CCCc1ccccc1 10.2%
CNc1nc2c(c(=O)[nH]c(=O)n2C)n1CCCc1ccccc1 16.1%
Cn1c(=O)[nH]c(=O)c2c1nc(N)n2Cc1ccccc1 5.45%
COc1ccc(CCn2c(O)cc3nn(-c4nc5ccccc5s4)c(=O)c-3c2C)cc1 20.6%
Cc1ccc(C)c(S(=O)(=O)NCC(=O)NCc2ccco2)c1 1.96%
CC(C)Oc1ccc(C2NC(=O)c3ccccc3O2)cc1 (centres undefined) 4.5%
CC1CCCN(C(=O)C(=O)Nc2ccc3nc4n(c(=O)c3c2)CCCCC4)C1 (centres undefined) 7.24%
Cc1noc(NC(=O)c2cccc(Cl)c2Cl)c1C#N 6.81%
N#Cc1cccc(NC(=O)CSc2sc3c(O)cc(=O)[nH]c3c2C#N)c1 18.4%
NS(=O)(=O)c1ccc(NC(=O)CN2C(=O)CCC2=O)cc1 6.61%
CC1CN(C(=O)N2c3ccccc3Sc3ccccc32)C(C)CC1=O (centres undefined) 5.35%
O=C(CSc1ccccc1)NCC(c1ccco1)N1CCCCC1 (centres undefined) 3.84%
CN1OC[C@@H]2CN[C@H](c3ccc(-c4cccc(F)c4)cc3)C[C@@H]21 15.6%
Cc1nn2cc(-c3ccc(Cl)cc3)nc2s1 -6.27%
Cc1nn2cc(-c3ccc(-c4ccccc4)cc3)nc2s1 11.1%
CC(C)C(=O)N1CCN(c2ccc(NC(=O)c3ccc4c(c3)OCCO4)cc2)CC1 5.03%
Cc1nn(-c2ccccc2)c(C)c1/C=N/O 12.2%
Cc1nn(-c2ccccc2)c(Cl)c1/C=N/O 9.11%
Cc1ccc2nc(C)c(C(=O)N/N=C/c3ccco3)cc2c1 3.04%
CCN(C[C@H]1N[C@@](C)(C(=O)OC)[C@H]2C(=O)N(C)C(=O)[C@@H]12)C(=O)c1ccccc1 6.04%
CC(=O)N(C1=C(N2CCOCC2)C(=O)c2ccccc2C1=O)c1ccc(C(=O)O)cc1 -12.8%
CC(=O)N(C1=C(N)C(=O)c2ccccc2C1=O)c1ccccc1 9.97%
CSc1ccc(NC(=O)CSc2nc3[nH]c(=O)cc(O)c3s2)cc1 11.1%
COC(=O)[C@@H](N)Cc1ccc(O)c(O)c1 -7.99%
N[C@@H](Cc1ccc(O)c(O)c1)C(=O)O 6.56%
COc1ccc(N2CC(C(=O)Nc3ccc(N4CCOCC4)cc3)CC2=O)cc1 (centres undefined) 6.69%
CCOc1cc(C(c2c(C)[nH][nH]c2=O)c2c(C)[nH][nH]c2=O)ccc1OCc1ccc([N+](=O)[O-])cc1 -0.47%
Cc1ccccc1N(C(=O)c1csnn1)C(C(=O)NC1CCCCC1)c1ccncc1 (centres undefined) -1.41%
Cc1cc2nc(-c3ccccc3)cc(=O)n2[nH]1 14.4%
Cc1nc2nc(-c3ccccc3)cc(=O)n2[nH]1 4.54%
CC(C)C(=O)Nc1nnc(NC(=S)Nc2ccccc2)s1 1%
COc1cccc2[nH]c3c(Cl)ncnc3c12 5.53%
COc1ccccc1Nc1ncnc2nc[nH]c12 6.06%
